High-throughput results (PubChem)
Dicer inh: inhibitors of human Dicer processing of pre-microRNA. Q9UPY3. cat-ELCCA pre-miR-21 Dicer processing, chemiluminescence; active compounds read high. actives 6% (n = 47,000). AID 1347074. z-score at 25 µM; in the data active = z-score above about 3, passing the limit was not always enough;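 note: higher signal means more uncleaved substrate so more Dicer inhibition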
Target sequence (Q9UPY3 whole entry, looked up): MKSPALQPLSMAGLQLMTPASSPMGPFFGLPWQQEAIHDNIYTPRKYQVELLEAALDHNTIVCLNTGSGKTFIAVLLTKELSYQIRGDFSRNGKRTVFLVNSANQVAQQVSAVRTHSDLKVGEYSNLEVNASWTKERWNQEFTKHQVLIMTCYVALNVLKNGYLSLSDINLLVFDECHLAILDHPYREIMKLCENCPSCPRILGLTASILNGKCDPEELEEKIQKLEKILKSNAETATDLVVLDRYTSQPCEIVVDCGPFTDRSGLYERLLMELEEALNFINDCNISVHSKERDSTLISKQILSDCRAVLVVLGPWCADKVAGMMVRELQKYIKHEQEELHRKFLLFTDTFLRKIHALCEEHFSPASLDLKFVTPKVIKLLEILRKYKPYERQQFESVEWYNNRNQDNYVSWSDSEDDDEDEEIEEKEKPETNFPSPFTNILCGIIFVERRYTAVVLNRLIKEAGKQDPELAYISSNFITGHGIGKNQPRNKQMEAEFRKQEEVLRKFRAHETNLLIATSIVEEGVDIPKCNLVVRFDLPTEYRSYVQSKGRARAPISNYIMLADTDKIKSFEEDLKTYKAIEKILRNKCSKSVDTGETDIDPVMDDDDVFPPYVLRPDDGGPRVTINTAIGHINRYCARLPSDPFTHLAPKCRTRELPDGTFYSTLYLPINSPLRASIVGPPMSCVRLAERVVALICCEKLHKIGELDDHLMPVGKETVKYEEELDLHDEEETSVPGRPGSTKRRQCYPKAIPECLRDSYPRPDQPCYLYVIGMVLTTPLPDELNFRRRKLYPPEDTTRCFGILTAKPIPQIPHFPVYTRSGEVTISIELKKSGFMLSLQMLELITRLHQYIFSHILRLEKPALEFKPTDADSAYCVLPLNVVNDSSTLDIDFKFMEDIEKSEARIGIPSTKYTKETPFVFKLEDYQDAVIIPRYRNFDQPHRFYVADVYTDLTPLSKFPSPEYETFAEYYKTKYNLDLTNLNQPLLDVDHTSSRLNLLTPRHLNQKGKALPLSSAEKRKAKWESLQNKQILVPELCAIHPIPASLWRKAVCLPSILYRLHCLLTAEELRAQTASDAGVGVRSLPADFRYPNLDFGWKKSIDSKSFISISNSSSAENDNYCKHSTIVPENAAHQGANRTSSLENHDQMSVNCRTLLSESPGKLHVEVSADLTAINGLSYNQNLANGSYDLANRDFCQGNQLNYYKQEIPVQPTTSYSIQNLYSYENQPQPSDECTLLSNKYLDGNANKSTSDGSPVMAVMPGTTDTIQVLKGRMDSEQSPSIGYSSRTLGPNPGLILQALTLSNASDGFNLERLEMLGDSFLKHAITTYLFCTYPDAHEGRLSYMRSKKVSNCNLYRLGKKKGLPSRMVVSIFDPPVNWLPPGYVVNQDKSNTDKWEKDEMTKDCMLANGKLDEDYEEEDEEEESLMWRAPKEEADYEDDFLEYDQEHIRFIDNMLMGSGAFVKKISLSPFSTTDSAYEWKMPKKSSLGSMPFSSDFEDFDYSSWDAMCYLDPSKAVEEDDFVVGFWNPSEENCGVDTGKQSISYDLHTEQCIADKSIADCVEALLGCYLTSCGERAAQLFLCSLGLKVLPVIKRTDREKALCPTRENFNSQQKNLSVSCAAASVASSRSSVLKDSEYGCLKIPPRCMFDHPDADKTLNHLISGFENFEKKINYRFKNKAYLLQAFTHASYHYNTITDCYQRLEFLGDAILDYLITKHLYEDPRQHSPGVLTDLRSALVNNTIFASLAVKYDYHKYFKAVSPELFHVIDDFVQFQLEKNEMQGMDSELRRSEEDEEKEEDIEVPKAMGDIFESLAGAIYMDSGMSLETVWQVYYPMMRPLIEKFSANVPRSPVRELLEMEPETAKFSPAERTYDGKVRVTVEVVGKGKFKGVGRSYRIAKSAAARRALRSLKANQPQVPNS
Of the large screens only hits and unclear results are named; the others gave an inactive call. Many of the other results were omitted from the sample, so hits are more common in it than they were.

O=S(=O)(Nc1nc2ccccc2nc1Nc1ccc(Cl)cc1)c1ccccc1	none
CC1CN(c2nc3ccccc3nc2SCC(=O)N2CCOCC2)CC(C)O1 (stereo not drawn)	none
O=C1c2ccc([N+](=O)[O-])cc2C(=O)N1CNc1cc(C(F)(F)F)cc(C(F)(F)F)c1	none
Cc1ccc2ccc(C(Nc3ccccn3)c3cccs3)c(O)c2n1 (stereo not drawn)	none
COc1cc(C2c3c(oc4ccc(C)cc4c3=O)C(=O)N2Cc2ccc3c(c2)OCO3)ccc1O (stereo not drawn)	none
CN1N=C2c3ccccc3CCC2C1c1ccc(F)cc1 (stereo not drawn)	none
COC(=O)c1c(NC(=O)CCC(=O)O)sc2c1CC(C)(C)OC2	none
COc1ccc(/C=C/c2nn3c(Cc4ccc(OC)cc4)nnc3s2)cc1	Dicer inh 4.7
CSc1nc2cc(C)nn2c(-c2ccccc2Cl)c1C#N	Dicer inh 5.2
N/C(=N\NS(=O)(=O)c1ccccc1OC(F)(F)F)c1cnccn1	none
O=C(O)CNS(=O)(=O)c1ccc2[nH]c(=O)[nH]c2c1	none
CCOC(=O)c1cnn(-c2ccccc2)c1NC(=O)CN1CCN(C)CC1	none
CCOC(=O)/C(N=Nc1ccc(-n2ccc(C(F)(F)F)n2)cc1)=C(/O)C(F)(F)F	none
CC1CC(=O)C2=C(C1)Nc1nc(C(F)(F)F)nn1C2c1ccccc1 (stereo not drawn)	Dicer inh 5.2
Cc1onc(-c2ccccc2)c1-c1csc(Nc2ccc(Cl)cc2)n1	none
Nc1nc2c(c(=O)[nH]1)N(C=O)C(CNc1ccc(C(=O)N[C@@H](CCC(=O)O)C(=O)O)cc1)CN2 (stereo partly drawn)	none
O=S(=O)(CCc1nc2ccccc2[nH]1)CCc1nc2ccccc2[nH]1	none
O=C(c1cccnc1)N(c1ccc2oc(=O)sc2c1)S(=O)(=O)c1ccc(Br)cc1	Dicer inh 11
Cc1ccc(-c2n[nH]c(=O)c3ccccc23)cc1S(=O)(=O)NC(C)C	Dicer inh 3.6
Cc1cc(C)c2ccc(C3C(=O)c4ccc(O)cc4C3=O)nc2c1 (stereo not drawn)	Dicer inh 3.13
COc1cc(/C=N/NC(=O)c2cc(-c3ccccc3)sc2N)cc(OC)c1OC	none
CCOC(=O)c1ccc(-n2c(=S)[nH]c3ccccc32)cc1	none
Cc1nc(N)sc1-c1csc(Nc2ccc(Br)cc2)n1	none
CCOc1ccccc1CNc1nc2ccccc2n1CCN(CC)CC	Dicer inh 5.3
CCOC(=O)c1cnn(-c2ncnc3sc(-c4ccccc4)cc23)c1N	none
CC(C)CCN1Cc2ccccc2C1	Dicer inh 5.12
N#C/C(=C\Nc1ccc(F)cc1F)S(=O)(=O)c1cccs1	none
Cc1csc(-c2snnc2C)n1	none
CCOC(=O)c1c(C)c2c(=O)[nH]cnc2n1-c1ccccc1	none
CCCc1cc(C(=O)Nc2ccc(N(CC)CC)cc2)nn1-c1ccccc1	Dicer inh 4.4
CCc1nc2ccc(Oc3ccc4nc(CC)[nH]c4c3)cc2[nH]1	none
Cc1ccc(C2CC(=O)c3cnc4c(-c5ccc(F)cc5)c(C)nn4c3C2)cc1 (stereo not drawn)	none
CC(C)(C)c1cc2nc(C(F)(F)F)cc(NNC(=O)c3ccc(Cl)cc3)n2n1	Dicer inh 5.2
COc1cc(C2/C(=C(/O)c3ccc(C)cc3)C(=O)C(=O)N2CC(C)C)ccc1O (stereo not drawn)	none
CCc1ccnc(NS(=O)(=O)c2ccccc2)c1	Dicer inh 3.8
N#Cc1ccccc1-n1ccc2ccccc21	none
FC(F)(F)c1c2c(nc3cc(C4CC4)nn13)-c1ccccc1CC2	none
Cc1c(NC(=O)Nc2ccc(S(N)(=O)=O)cc2)sc(=S)n1C	none
Cc1cc2n(n1)C(c1cccc(O)c1)Nc1ccccc1-2 (stereo not drawn)	none
Cc1ccc(S(=O)(=O)Nc2n[nH]c(-c3ccc(C(C)(C)C)cc3)c2Br)cc1	none
COc1cccc(C2Oc3c(OC)cccc3C3CC(c4ccccc4O)=NN32)c1 (stereo not drawn)	none
Cc1cc2n(n1)C(/C=C\c1ccccc1)Nc1c(C)cccc1-2 (stereo not drawn)	Dicer inh 6.04
Cc1cc(=O)[nH]c(N/N=C\c2cccc3ccccc23)n1	Dicer inh 3.3
COc1cccc(C(Nc2cc(C)ccn2)c2ccc3cccnc3c2O)c1 (stereo not drawn)	none
Cc1cc(C)n2c(SC(CNS(=O)(=O)c3ccc(Cl)cc3)c3ccccc3)nnc2n1 (stereo not drawn)	none
O=c1cc(-c2ccccc2)[nH]c2ccccc12	Dicer inh 4
Cc1cc(NS(=O)(=O)c2ccc(C#N)cc2)no1	none
COc1ccc2c(c1)C(C)=CC(C)(C)N2C(=O)CSc1nnc(C)s1	none
O=S(=O)(Nc1ncccc1OCc1ccc(Cl)c(Cl)c1)c1ccc(Cl)cc1	none
COc1ccc(-c2[nH]c(SC)nc(=S)c2C#N)cc1	none
CC(C)Oc1ccc(C2Nc3ccccc3NC3=C2C(=O)CC(C)(C)C3)cc1 (stereo not drawn)	none
COc1ccc(C2C(C(=O)c3cccs3)=C(O)C(=O)N2CCCN(C)C)cc1 (stereo not drawn)	none
O=C(NNC(=O)c1ccc(Cl)cc1)C(=O)NNC(=O)c1ccc(Cl)cc1	none
Cc1onc(-c2ccccc2)c1NC(=O)Nc1c(Cl)cccc1Cl	none
Oc1ccc(Cl)cc1Sc1cc(Cl)ccc1O	Dicer inh 3.2
CC(=O)c1cnn(-c2ccc(C#N)cc2)c1C	none
C=CCOc1ccc(C2c3c(oc4ccccc4c3=O)C(=O)N2c2ccc(C)cn2)cc1OCC (stereo not drawn)	none
N/C(=N\O)c1cccc(C(F)(F)F)c1	none
FC(F)(F)c1cccc(Nc2cc(-c3ccccc3)nc3ncnn23)c1	none
COC(=O)c1cc(=O)n(-c2cc(Cl)cc(Cl)c2)[nH]1	none
Cc1cc(C)c2nc(C3C(=O)c4ccccc4C3=O)ccc2c1	none
COC(OC)c1ccc2c(N)c(C#N)sc2n1	none
COc1ccccc1C1C(C#N)=C(N)Oc2c1ccc1ccccc21 (stereo not drawn)	none
Cc1ccc(C(=O)C2CCN(C(=S)Nc3cc(C(F)(F)F)cc(C(F)(F)F)c3)CC2)cc1	none
COc1ccc(O)c(C2=NN3C(C2)c2ccccc2OC3c2ccccc2F)c1 (stereo not drawn)	Dicer inh 6.9
CCN1CN=C(SCc2c(Cl)cccc2Cl)NC1	none
CCOc1ccc(-n2c(O)cnc2Nc2nc(C)cc(C)n2)cc1	none
CCCCNC(=O)Nc1ccccc1Oc1ccccc1	none
O=C(Nc1ccccc1Oc1ccc(Cl)cc1Cl)c1cc(Cl)sc1Cl	none
O=C(O)C(F)(F)C12OC3C4C5CC(C6C5C3C61)C42 (stereo not drawn)	none
COc1ccc(C2CC(=O)Nc3c2cc(Br)c2ccccc32)cc1OC (stereo not drawn)	none
Cn1nc(C(=O)Nc2ccccc2)c(Br)c1C(=O)Nc1ccccc1	none
COc1ccccc1C1C2=C(Nc3c1c(=O)[nH]c(=O)n3C)c1ccccc1C2=O (stereo not drawn)	none
CC(C)c1nnc(NC(=O)CCCC(=O)O)s1	none
COc1ccc(-c2c(C(F)(F)F)nn(C)c2NC(=O)NC(C)(C)C)cc1	none
COc1ccc(C2CC(=O)C3=C(C2)Nc2ccccc2NC3c2ccc(Cl)cc2)cc1 (stereo not drawn)	none
NNC(=O)c1[nH]c2ccc([N+](=O)[O-])cc2c1-c1ccccc1	none
S=c1[nH]nc(Cc2ccccc2)n1-c1ccc(Cl)cc1	none
O=C(CC1(O)C(=O)N(CCc2ccccc2)c2ccc(Cl)cc21)c1cccs1 (stereo not drawn)	Dicer inh 4.2
OCCCNNC(=S)Nc1ccc(Cl)cc1Cl	none
COc1ccc2c(c1)NC(c1ccc([N+](=O)[O-])s1)N2 (stereo not drawn)	none
CCCCOC(=O)Nc1sc2c(c1C(N)=O)CCC(C)C2 (stereo not drawn)	none
CSc1n[nH]c(-c2cc(C(C)(C)C)oc2C)c1C#N	none
